# Assay results published in PubChem BioAssay AID2129 (The Scripps Research Institute Molecular Screening Center, 2009).
# Hit rate of the full screen: of about 320,000 compounds, about 2,200 (0.69%) were called active. For the sample, actives were picked, then their nearest neighbours and some compounds at random. Unmarked numbers belong to inactive results.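 Rule for the calls: active = inhibition above the mean of all tested compounds plus 3 SD, cutoff set per campaign (cut at about 30% in these data); inactive = the rest.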
# Target: Bcl-2-like protein 1 (Homo sapiens) (UniProt Q07817)
# Sequence (Q07817 whole entry, looked up): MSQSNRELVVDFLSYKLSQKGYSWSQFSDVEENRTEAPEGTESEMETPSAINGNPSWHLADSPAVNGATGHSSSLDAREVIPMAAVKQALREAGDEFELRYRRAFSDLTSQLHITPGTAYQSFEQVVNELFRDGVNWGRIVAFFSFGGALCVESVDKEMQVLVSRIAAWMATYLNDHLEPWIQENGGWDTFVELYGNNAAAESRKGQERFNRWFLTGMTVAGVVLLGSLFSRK
# Assay: inhibitors of human Bcl-xL, primary screen, biochemical, fluorescence polarization, HTS (AID 2129);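 note: 0% = DMSO wells and 100% = unlabeled Bim-BH3 peptide competitor; inhibitors lower millipolarization by displacing the labeled peptide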
# Settings: GST-Bcl-xL / FITC-Bim BH3 peptide fluorescence polarization; at 10.9 µM; active compounds read high
row,SMILES,inhibition
1,CC(=O)c1ccc(-c2ccc(Cn3c(C)nc4cc(N)c(C)nc43)cc2)cc1,-0.35%
2,Fc1ccc(CNc2nc3ccccc3n3nnnc23)cc1,49% (active)
3,Cc1cc(NC(=O)CSc2nc3c(cc2C#N)CCCCC3)no1,0.61%
4,COc1ccc(OC)c(CCNC(=O)CCn2ccc3cc(S(=O)(=O)N4CCCC4)ccc32)c1,0.09%
5,CSc1ccc(CN2C(=O)NC3(CCCCCC3)C2=O)cc1,0.37%
6,COc1ccc(CNC(=O)c2cc3c(=O)n4ccccc4nc3n(CC3CCCO3)c2=N)cc1 (stereo not given),8.61%
7,Cc1cc(N2C(=O)C(O)=C(C(=O)c3ccc(C)o3)C2c2ccc(OCc3ccccc3)cc2)no1 (stereo not given),11.2%
8,Cc1cc2oc(=O)cc(CN(C)Cc3ccc(OC(F)F)cc3)c2cc1Cl,0.69%
9,Cc1ccc(C(=O)CCC(=O)N(C)CC(=O)Nc2c(Cl)cccc2Cl)cc1,-0.97%
10,Cc1ccsc1CNn1cnnc1SCc1ccccc1F,-10.8%
11,CCc1cccc(C)c1N(C(=O)Cn1c(CO)nc2ccccc21)C(C)COC (stereo not given),58.5% (active)
12,CC(C)=CCCC(C)CN1CCC(n2nccc2NC(=O)c2ccccc2)CC1 (stereo not given),3.8%
13,COc1ccc(CNc2nnnn2C)cc1,-1.64%
14,Cc1ccc2c(Cl)c(C(=O)NCCCn3ccnc3)sc2c1,6.22%
15,Cc1cccc(OCC(=O)NCC(=O)N/N=C/c2ccc(N(C)C)cc2)c1,2.63%
16,Cc1cccc(NC(=O)c2cc(S(=O)(=O)N3CCC4(CC3)OCCO4)ccc2F)c1,0.06%
17,Cc1ccc(C)c(NC(=S)NNC(=S)Nc2ccc(C(C)C)cc2)c1,18%
18,O=C1c2ccccc2C(=O)N1c1cccc2ccccc12,4.16%
19,O=C1CCCN1CCCNC(=S)Nc1ccc(F)c(Cl)c1,5.5%
20,CN(C)c1ccc(Nc2c3c4c(cccc4n(C)c2=O)C(=O)c2ccccc2-3)cc1,54.3% (active)
21,CCN1CC=C2C(C#N)=C(N)C(C#N)(C#N)[C@H](c3ccoc3)[C@H]2C1,148% (active)
22,CC[C@]1(O)CC2CN(CCc3c([nH]c4ccccc34)[C@@](C(=O)OC)(c3cc4c(cc3OC)N(C=O)[C@H]3[C@@](O)(C(=O)OC)[C@H](OC(C)=O)[C@]5(CC)C=CCN6CC[C@]43[C@@H]65)C2)C1 (stereo not given in full),15%

row,SMILES,inhibition
1,Cc1ccc(NS(=O)(=O)c2ccc3c(c2)NC(=O)CO3)cc1,0.04%
2,CCc1c(C)nc2c(OC)cccc2c1Cl,7.8%
3,O=C(C1=C(O)C(=O)N(Cc2ccccc2)C1c1cccnc1)c1ccco1 (stereo not given),3.45%
4,Cc1ccc([N+](=O)[O-])c(OCCCNCC(C)O)c1 (stereo not given),8.16%
5,O=C(Nc1cc(S(=O)(=O)N2CCOCC2)ccc1OCC(F)(F)F)c1ccc(N2CCCC2=O)cc1,-2.38%
6,CN1CCN(S(=O)(=O)c2cccc(C(=O)O)c2)CC1,6.51%
7,Cc1ccc(S(=O)(=O)CC(=O)NC(C)c2ccccc2)cc1 (stereo not given),-0.31%
8,CCOC(=O)C1=C(O)/C(=C/c2cc(C)n(-c3ccccc3)c2C)N=C1C,35.6% (active)
9,CC[N+](C)(CC)CCC[n+]1c(-c2ccccc2)c2cc(N)ccc2c2ccc(N)cc21,123% (active)
10,N#CCc1c(C#N)c(N)nc(N2CCCC2)c1C#N,1.69%
11,Cc1ccc(C)c(N2CCN(C(=O)CCCn3c(=O)c4cccn4c4cccnc43)CC2)c1,1.63%
12,C[n+]1ccc(C(=O)NCc2ccccc2)cc1,-12.9%
13,Cc1ccc2[nH]c(C(=O)O)c(NC(=O)c3ccccc3[N+](=O)[O-])c2c1,3.72%
14,Cc1ccnc(NC(=O)CNC(=O)c2ccccc2)c1,-1.9%
15,Cc1c(Nc2cc(N3CCCC(C)C3)c3nonc3c2[N+](=O)[O-])c(=O)n(-c2ccccc2)n1C (stereo not given),-1.91%
16,CC(=O)C1(C)N(O)C(C)(C)C(c2cccs2)=[N+]1[O-] (stereo not given),6.8%
17,COC(=O)C[n+]1cccc2ccccc21,173% (active)
18,NS(=O)(=O)c1ccc(NC(=O)COC(=O)c2c3c(nc4ccccc24)/C(=C\c2ccc4c(c2)OCO4)CCC3)cc1,34.1% (active)
19,O=C(Nc1nnc(SCc2ccccc2Cl)s1)c1cccc([N+](=O)[O-])c1,9.99%
20,COc1ccc(S(=O)(=O)N(C)CC(=O)NCCCN2CCOCC2)cc1Cl,-0.96%
21,Cc1ccc(CNS(=O)(=O)c2ccc3c(c2)N(C)CCO3)cc1,8.25%
22,CC(C)(C)c1cc2cccnc2n1Cc1cccc(F)c1,7.39%

row,SMILES,inhibition
1,CCOCCCNC(=O)C(NC(=O)CNC(=O)c1ccccc1)c1ccc(OC)cc1 (stereo not given),3.02%
2,CCCN1C2=C(C(=O)CCC2)C(c2ccc(O)c(Br)c2)C2=C1CCCC2=O,37.8% (active)
3,O=C(C[n+]1cc(Br)cc2ccccc21)c1ccc(F)cc1,62.8% (active)
4,C/C(CC(=O)NC(C)c1ccccc1)=N\NC(N)=S (stereo not given),4.39%
5,O=C(CCCn1c(SCC(=O)c2ccccc2)nc2ccccc2c1=O)NCC1CCCO1 (stereo not given),-3.16%
6,Oc1[nH]c2ccc(Br)cc2c1N=Nc1nn[nH]n1,1.22%
7,N#Cc1c(N2CCCCC2)nc(N)c2c(N)nc(SCC(=O)O)cc12,34.7% (active)
8,CCOc1cc(/C=C/C(=O)OCC(=O)NCCN2C(=O)CSC2=O)ccc1OCC(C)C,-5%
9,CC(=O)NNC(=O)c1csc(Cc2c(Cl)sc3ccc(Cl)cc23)n1,1.7%
10,COc1ccc(-n2ncc3c2CC(C)(C)CC3NC(=O)CCc2c(C)nn(C)c2C)cc1 (stereo not given),6.1%
11,COc1ccccc1C(=O)Nc1ccccc1C(=O)Nc1ccccc1,-2.98%
12,CCOc1ccc(C2=CC(c3ccccc3)n3ncnc3N2)cc1 (stereo not given),14.6%
13,CCOc1ccc(C(=O)NC(C(=O)NCc2ccccn2)C(C)C)cc1 (stereo not given),-3.49%
14,CCOc1nc(OCC)nc(-n2cc(-c3ccccc3)nn2)n1,6.35%
15,COc1ccc(OCC(O)CN(C)C(=O)C(C)Oc2ccccc2)cc1 (stereo not given),-1.74%
16,COc1ccc(CCNC(=O)COC(=O)c2cc(=O)c3ccccc3o2)cc1,-7.08%
17,CC1CCN(C(=O)COC(=O)c2cc(=O)[nH]c3ccccc23)CC1,2.08%
18,CCOc1ccc(N2CC(C(=O)NCCN3C(=O)S/C(=C\c4cccnc4)C3=O)CC2=O)cc1 (stereo not given),-5.5%
19,Cc1ccccc1-n1c(SCC(=O)Nc2cccc3ccccc23)nc(O)cc1=O,-0.46%
20,CCC(C)NC(=O)/C=C/c1ccc(S(=O)(=O)NCc2ccco2)cc1 (stereo not given),3.42%
21,CC(=O)n1c(C=Nc2ccccc2)c(O)c2ccccc21,-15.2%
